Assay outcomes: PubChem, National Center for Advancing Translational Sciences (NCATS)
Hits are enriched below; roughly 7.9% of the tested compounds scored in any of these assays.
KB-V1 MDR tox: qHTS assay for MDR1-selective chemotherapeutics: Primary screen using the drug-selected MDR subline cells KB-V1; 3.4% of 400,000 active; KB-V1 MDR cells viability, CellTiter-Glo, 72 h; Potency, µM (doses to about 46.1 µM), hits mostly cytotoxic; further: nearly all actives have a fitted effect of over 60% in size
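KB-V1 cells (P-gp-expressing MDR subline of KB-3-1) in phenol-red-free DMEM with 10% FBS were exposed to library compounds over a concentration series for 72 h at 37 degrees C. Viability read by CellTiter-Glo luminescence; concentration-effect curves fitted after normalization.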
HT1080 IDH1KD tx: qHTS for induction of synthetic lethality in tumor cells producing 2HG: qHTS for the HT-1080-IDH1KD cell line; HT-1080 IDH1 knockdown viability, ATP luminescence, 48 h; AID 686971, 2013; 2% of 360,000 active; Potency, µM (top dose mostly 46.1 µM), hits mostly cytotoxic
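IDH1KD HT-1080 cells, 750/well, RPMI + 5% FBS; compound pinned after 2 h settling; 48 h, 37 °C; CellTiter-Glo luminescence; % activity normalised to DMSO and no-cell wells; curves fitted, classed by r2 and efficacy.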
SW480 rerep: A quantitative high throughput screen for small molecules that induce DNA re-replication in SW480 colon adenocarcinoma cells; Potency, µM (highest dose often 46.1 µM), usual class: activators; AID 624297, 2012; 1.8% of 340,000 active; SW480 DNA re-replication, Hoechst DNA content imaging, 48 h; further: nearly all actives have a fitted effect of over 55% in size
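Treated cells incubate 48 hr (37 C, 5% CO2), are stained 40 min with Hoechst, and nuclear fluorescence is enumerated; a rise in nuclei with high DNA signal marks re-replication.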
MCF10A rerep: A quantitative high throughput screen for small molecules that induce DNA re-replication in MCF 10a normal breast cells; MCF 10A DNA re-replication, Hoechst nuclear intensity, 48 h; Potency, µM (doses to about 46.1 µM), actives largely listed as activators; 2.9% of 350,000 active; further: nearly all actives have a fitted effect of over 50% in size
HT1080NT lethal: qHTS for induction of synthetic lethality in tumor cells producing 2HG: qHTS for the HT-1080-NT fibrosarcoma cell line; HT-1080-NT fibrosarcoma viability, CellTiter-Glo ATP luminescence, 48 h; AID 686970, 2013; Potency, µM (top dose mostly 46.1 µM), hits mostly cytotoxic; 1.6% of 360,000 active;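 further: NT is the 2HG producing partner of a matched IDH1 knockdown line; nearly all actives have a fitted effect of over 55% in size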
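HT-1080-NT; 750 cells/well; 5% FBS RPMI; 48 h compound, 37 degrees C; CellTiter-Glo luminescence; curve fitting and curve-class assignment.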
KB-3-1 tox: qHTS assay for MDR1-selective chemotherapeutics: Primary screen using the parental adenocarcinoma cell KB-3-1; KB-3-1 viability, CellTiter-Glo ATP luminescence, 72 h; Potency, µM (doses to about 46.1 µM), actives largely listed as cytotoxic; 1.4% of 400,000 active; AID 1347075, 2019; further: nearly all actives have a fitted effect of over 60% in size
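KB-3-1 cells, DMEM (no phenol red) + 10% FBS; compound by pin transfer, 72 h, 37 °C. Readout: CellTiter-Glo luminescence after 10 min. Data normalized, curve-fitted.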
Hits are given with their value; . = inactive; ? = inconclusive; / = no result given; [ ] = remark or other dose. The call rests on the fitted dose curve; in most records, active means well fitted curve in the direction sought with a large enough effect; inconclusive means small, poorly fitted or top-dose-only effect, or another doubt; inactive means no such curve, though single readings can be large; an effect the other way counts as inactive or inconclusive.

SMILES	KB-V1 MDR tox	HT1080 IDH1KD tx	SW480 rerep	MCF10A rerep	HT1080NT lethal	KB-3-1 tox
CCCOc1ccc(/C=C/C(=O)Nc2ccc([N+](=O)[O-])cc2)cc1	26µM	.	.	15µM	13µM	7.3µM
CCOC(=O)C1(C#N)C(=O)CSC1=Nc1ccccc1Cl (stereo not given)	?	.	/	/	.	.
CC1=C(C(=O)OCC2CCCO2)C(c2cccc(C(F)(F)F)c2)C2=C(CC(c3ccco3)CC2=O)N1 (stereo not given)	?	?	?	?	.	16µM
OC(CNCc1cccc(Cl)c1)c1ccccc1 (stereo not given)	?	.	?	.	.	.
CC(=NNC(=O)COc1cccc(C)c1)c1cccnc1	16µM	.	.	.	.	.
Nc1c(C(=O)NC2CC2)c2nc3ccccc3nc2n1-c1ccc2c(c1)OCO2	.	.	?	2.9µM	.	.
CC1C(=O)N(Cc2ccccc2F)c2ccccc2N1C(=O)c1c(F)cccc1F (stereo not given)	.	.	.	21µM	.	?
N#CC1=C(N)OC2=C(CCc3ccccc32)C1c1ccccc1 (stereo not given)	1.5µM	0.58µM	0.73µM	?	0.92µM	0.58µM
CCC(Sc1nc(-c2cccc(OC)c2)c(C#N)c(=O)[nH]1)C(=O)Nc1nnc(C(C)C)s1 (stereo not given)	.	.	?	.	.	.
Cc1ccc(NC(=O)CN(c2ccc(Cl)cc2)S(=O)(=O)c2cc([N+](=O)[O-])ccc2Cl)cc1	?	.	?	?	.	?
CC(C)Cn1c(SCC(=O)O)nnc1-c1cccc(S(=O)(=O)N2CCOCC2)c1	?	.	.	.	.	.
COc1ccccc1CNC(=O)[C@@H]1CCCN1C(=O)C1CCN(S(=O)(=O)c2ccc(C)cc2)CC1	16.4µM	.	.	.	.	.
O=C(CSC1=NS(=O)(=O)c2cc(Cl)ccc2N1)Nc1ccccc1F	.	.	.	.	.	.
O=C(CC[C@H]1O[C@@H](n2ccc(=O)[nH]c2=O)[C@H](O)[C@@H]1O)N[C@@H](Cc1ccccc1)C(=O)NCC1CCCO1 (stereo not given in full)	7.3µM	.	/	/	?	.
[O-][N+]1=c2ccc(Nc3ccccc3)cc2=NC12CCCCC2	?	16.4µM	7.31µM	7.31µM	?	?
COc1cccc(/C=N/N2CCN(c3ccccc3OC)CC2)c1	11.6µM	.	.	.	.	.
NC(N)=N/N=C/c1ccc(Cl)cc1Cl	?	16.4µM	?	.	?	?
COc1ccc(NCC(=O)n2c(C)c(C)c3ccccc32)cc1	?	?	?	18.4µM	?	11.6µM
Cc1ccc(-c2csc(-c3cc4c([nH]c3=O)CC(c3ccccc3)CC4=O)n2)cc1 (stereo not given)	?	/	/	/	/	0.82µM
CC(=O)Nc1cc2ccccc2oc1=O	.	.	.	.	.	.
COC(=O)c1ccc(N=c2sc(C(=O)OC)cc(=O)n2C)cc1	?	.	.	?	.	.
CC(=O)Nc1ccc(S(=O)(=O)N2CCN(c3nc(NC4CCCC4)c4ccccc4n3)CC2)cc1	?	?	?	?	18.4µM	?
CSc1nsc(SC)c1NC(=O)OCCc1ccccn1	.	.	.	.	.	.
C#CCOCCOCCOCCNc1nc(N2CCN(C(=O)CCCCCCCCCCNC(=O)[C@H](CCCCN)n3cc(C)nn3)CC2)nc(N2CCN(C(=O)CCCCCCCCCCNC(=O)[C@@H]([C@H](C)O)n3cc(C)nn3)CC2)n1	?	?	.	?	10µM	21µM
O=C(/C=C/c1cccc(C(F)(F)F)c1)Nc1cccc(C(F)(F)F)c1	?	7.9µM	.	.	11µM	?
SMILES	KB-V1 MDR tox	HT1080 IDH1KD tx	SW480 rerep	MCF10A rerep	HT1080NT lethal	KB-3-1 tox
CSc1nsc(SC)c1NC(=O)Nc1ccccn1	15µM	?	.	.	.	.
COc1ccc2nc(N3CCCCC3)c(C#N)cc2c1	?	.	?	16µM	.	.
COc1ccc(CCNC(=O)c2cccc3c2C(=O)N(C2CCCCC2)C3)cc1OC	18µM	.	.	.	.	.
CC(C)OCCCNC(=O)c1cc(S(=O)(=O)N2CCCCC2)c[nH]1	.	.	.	.	.	.
Cn1c(-c2ccc3ccccc3n2)[n+](C)c2ccccc21	?	?	.	.	?	9.2µM
CC1(C)OC(=O)C(=CNCCc2ccc(O)cc2)C(=O)O1	.	.	.	.	.	.
Cc1ncc(CN2CCCC(C(=O)Nc3ccc(-c4cccc(F)c4)cc3)C2)cn1 (stereo not given)	.	?	?	.	.	.
Cc1ccc2c(c1)N(S(=O)(=O)c1cc(-c3onc(C)c3C)ccc1C)CCO2	?	?	?	.	?	23µM
O=C(NCCc1c[nH]c2ccccc12)c1ccc([N+](=O)[O-])cc1	?	.	.	.	.	.
CC(=O)Nc1cccc(NC(=O)COc2nncc3ccccc23)c1	.	.	.	.	.	.
O=C(Nc1cc2c(cc1Br)OCCCO2)c1ccccc1	20.6µM	.	.	.	.	.
CCc1nc2sccc2c(=O)n1N	.	.	.	.	.	.
O=C(O)CSc1nnc(-c2cccs2)n1-c1ccc(Cl)cc1	.	.	.	.	.	.
C(=C\c1ccc2ccccc2n1)/c1cccnc1	.	/	/	/	/	?
CC1CC(C)CN(C(=S)SCc2nc(N)nc(Nc3ccccc3)n2)C1 (stereo not given)	?	33µM	.	?	?	?
O=C(CSc1ncnc2c1oc1ccccc12)N1CCCc2ccccc21	.	.	.	.	.	.
Cc1ccc(C(=O)Nc2ccc(C(=O)N/N=C/c3c[nH]c4ccccc34)cc2)cc1	.	?	.	?	.	.
COc1ccc(-c2cc(C(=O)OCC(=O)c3cccc([N+](=O)[O-])c3)c3cc(C)ccc3n2)cc1	.	.	.	18µM	.	.
Cc1ccccc1C(=O)Nc1cccc(NC(=O)Cn2cnc3c(=O)n(C)c(=O)n(C)c32)c1	.	11.2µM	.	.	?	.
N=c1c(C(=O)NCc2ccc3c(c2)OCO3)cc2c(=O)n3ccccc3nc2n1Cc1cccnc1	.	.	.	.	.	.
Fc1ccc(Nc2cccc3nccnc23)cc1	.	.	.	.	.	.
